Measurements: PubChem BioAssay (NCI)
Several values for one entry are separate records, joined by “and”; a condition that tells them apart may be missing. Equal entries are not always repeated. The panel holds about 83,000 compounds, 20% with a hit somewhere; the sample as a whole holds those more often.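 Interpretation: 100, growth as untreated; towards 0, rising growth inhibition; 0, no net growth; 0 to -100, cell death. Compounds scoring below 10 were considered active.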 Activity calls are given as the source filed them.

Test system: T-47D breast
Assay: NCI-60 one-dose screen, 48 h (100 = growth as untreated, 0 = no growth, -100 = all killed)
Conditions: 10 µM
Description: Growth inhibition of the T-47D human tumor cell line is measured as a screen for anti-cancer activity. Cells are grown in 96 well plates and exposed to the test compound for 48 hours. Compounds are tested at a single concentration, which is 10^-5 M for most compounds. The reported endpoint is percent growth (GI% or GIPRCNT), where numbers from 0 - 100% represent growth inhibition, and numbers from -100% - 0 represent cell death. For example, a value of 40 represents 60% growth inhibition. A value of 0 means no net growth occurred over the course of the experiment. A value of -40 indicates 40% of cells at the beginning of the experiment died by the end of the experiment. A value of -100 means all cells are dead at the end of the experiment.
NCI-60 Human Tumor Cell Lines Screen was performed using the standard one-dose NCI protocol, which is described in more detail at https://dtp.cancer.gov/discovery_development/nci-60/default.htm.
Compounds with GIPRCNT values below 10 were considered active. Activity score was based on GIPRCNT using the following formula: […]
Score is 0 for GIPRCNT values of 100 or above, 50 for GIPRCNT values of 0, and 100 for GIPRCNT values of -100.

Row | SMILES | growth
1 | CS(=N)(=O)CCC(N)C(=O)O (stereo not given) | 111% (inactive)
2 | CC[C@@H](C)[C@@H]1NC(=O)C(NC(=O)C(CC(C)C)N(C)C(=O)C2CCCN2C(=O)C(C)O)C(C)OC(=O)C(Cc2ccc(OC)cc2)N(C)C(=O)C2CCCN2C(=O)C(CC(C)C)NC(=O)C(C)C(=O)C(C(C)C)OC(=O)C[C@H]1O (stereo not given in full) | -32.5% (active)
3 | C/C(=C\c1ccc(Cl)c(Cl)c1)[N+](=O)[O-] | -79.3% (active) and 57.7% (inactive)
4 | C[CH2][Hg][S]c1ccccc1C(=O)O | -80% (active)
5 | O=C(CCl)Nc1ccc(Cl)cc1 | 56% (inactive)
6 | C[C@@H]1C[C@@H]([C@H](O)CC2CC(=O)NC(=O)C2)C(=O)[C@@H](C)C1 | 1.15% (active)
7 | CC(=O)Nc1c2sscc-2n(C)c1=O | -87.4% (active)
8 | O=[N+]([O-])c1ccc(N(CCO)CCO)c2c1no[n+]2[O-] | -14.9% (active)
9 | O=C(CBr)Nc1ccccc1 | 92.6% (inactive)
10 | CN(C)CC1(N)C(=O)NC(=O)NC1=O | 89.4% (inactive)
11 | COS(=O)(=O)c1ccccc1 | 104% (inactive)
12 | C#CC1(O)CCC(C(C)(C)C)CC1 (stereo not given) | 111% (inactive)
13 | CCOP(=O)(OCC)/C(C#N)=C/c1ccc(Br)cc1 | 90.8% (inactive)
14 | COc1cc(/C=C\[N+](=O)[O-])ccc1O | 32.5% (inactive) and 71.1% (inactive)
15 | COc1cc([C@@H]2c3cc4c(c(O)c3C[C@H]3COC(=O)[C@@H]32)OCO4)cc(OC)c1OC | 60.8% (inactive)
16 | COc1cc(/C=C(/C)[N+](=O)[O-])ccc1O | -22.6% (active) and -40.3% (active)
17 | Oc1c(I)cc(I)cc1I | 103% (inactive)
18 | CC(=O)[O][Hg][c]1c(C)c(C)cc(C)c1C | -27.8% (active)
19 | S=C=NCCc1ccccc1 | 40.4% (inactive)
20 | Oc1c(Cl)cc(Cl)c2ccccc12.[Cu+2] | 82.9% (inactive)

Row | SMILES | growth
21 | CC(C)C1(NC(=O)C2CC3c4cccc5[nH]cc(c45)CC3N(C)C2)OC2(O)C3CCCN3C(=O)C(Cc3ccccc3)N2C1=O (stereo not given) | 103% (inactive)
22 | C=NCC#N | 98.8% (inactive) and 93.6% (inactive)
23 | CC(C)c1cc([N+](=O)[O-])cc([N+](=O)[O-])c1O | 97.3% (inactive)
24 | CN(CCCl)c1ccc(/C=C/C2=[N+](C)c3ccccc3C2(C)C)cc1 | 29.3% (inactive)
25 | Cc1cc([N+](=O)[O-])c2ccccc2[n+]1[O-] | -6.69% (active) and -8.77% (active)
26 | COc1cc(/C=C/[N+](=O)[O-])cc(OC)c1OC | 13.1% (inactive)
27 | O=[N+]([O-])c1cc[n+]([O-])c2ccccc12 | -20.5% (active)
28 | CC(Cc1ccc2c(c1)OCO2)NN (stereo not given) | 77.5% (inactive)
29 | O=[N+]([O-])c1ccc(N2CCOCC2)c2c1no[n+]2[O-] | 2.59% (active)
30 | O=C1C=Cc2ccccc2C1=O | 97.2% (inactive)
31 | O=[P+](O)c1ccccc1 | 99.9% (inactive)
32 | COC12c3c(C)cc(O)c4c(=O)occ(c34)C(=O)C1C13COC(=O)c4c(O)cc(C)c(c41)C(=O)C2C3OC(C)=O (stereo not given) | 94% (inactive)
33 | O=[N+]([O-])c1ccc(Br)c([N+](=O)[O-])c1 | 54.4% (inactive)
34 | O=C1C(=O)c2ccccc2-c2ccccc21 | -50% (active)
35 | Cc1ccc(C(=O)C2C(c3ccccc3)N2C2CCCCC2)cc1 (stereo not given) | 87.8% (inactive) and 89.7% (inactive)
36 | NC(=O)c1cc([N+](=O)[O-])c(Cl)c([N+](=O)[O-])c1 | 27.5% (inactive)
37 | COC(C(=O)C(O)C(C)O)C1Cc2cc3cc(OC4CC(OC(C)=O)C(OC5CC(O)C(OC)C(C)O5)C(C)O4)cc(O)c3c(O)c2C(=O)C1OC1CC(OC2CC(OC3CC(C)(O)C(OC(=O)C(C)C)C(C)O3)C(O)C(C)O2)C(O)C(C)O1 (stereo not given) | -24.1% (active)
38 | O=C(O)c1cc(Cc2ccc(O)c(C(=O)O)c2)ccc1O (tested in a mixture with another compound) | 53.1% (inactive)
39 | COc1cc2c(cc1OC)C13CCN4CC5=CCOC6CC(=O)N2C1C6C5CC43 (stereo not given) | 96.9% (inactive) and 109% (inactive)
40 | Cc1cc(C)c(C[N+](C)(C)C)c(C)c1C | -0.376% (active)
